# Bioassay records: PubChem, National Center for Advancing Translational Sciences (NCATS)
# AMA1-RON2 inh – disrupts binding of P. falciparum AMA1 to RON2; AlphaScreen AMA1-biotinylated RON2 peptide binding; Potency, µM (doses to about 58.2 µM), actives largely listed as inhibitors; 360,000 tested, 0.2% active; further: nearly all actives have a fitted effect of over 45% in size
#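 AMA1 (3D7) with his tag at 25 nM final met compounds first, then biotinylated RON2 peptide at 25 nM; detection used donor plus acceptor beads, 10 µg/mL apiece, read by AlphaScreen after 30 min at room temperature.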
# AmpC no deterg – AmpC beta-lactamase inhibition without detergent; Potency, µM (titrated, usually from 57.1 µM), hits mostly inhibitors; AID 485341; P00811; 330,000 tested, 0.52% active; AmpC nitrocefin hydrolysis, absorbance 480 nm, 0.0001% Triton; further: nearly all actives have a fitted effect of over 20% in size
# Target sequence (P00811 whole entry, looked up): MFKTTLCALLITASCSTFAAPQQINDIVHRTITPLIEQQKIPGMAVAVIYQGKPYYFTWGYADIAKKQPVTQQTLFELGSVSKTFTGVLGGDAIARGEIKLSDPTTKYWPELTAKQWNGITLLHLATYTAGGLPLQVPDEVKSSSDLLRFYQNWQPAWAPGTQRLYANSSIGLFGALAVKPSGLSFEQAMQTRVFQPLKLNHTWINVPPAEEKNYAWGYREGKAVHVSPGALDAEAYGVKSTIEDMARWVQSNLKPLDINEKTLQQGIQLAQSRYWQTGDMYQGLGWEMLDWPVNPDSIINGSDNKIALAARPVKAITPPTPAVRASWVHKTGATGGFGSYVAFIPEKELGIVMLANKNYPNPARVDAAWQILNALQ
#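 20 mM phosphate pH 7.0 + 0.01% (detergent screen) or 0.0001% Triton X-100; 5.3 nM AmpC reagent; cpd preinc 15 min RT; nitrocefin (800 uM stock) to start; A480 q20 s × 4 min; Activity was normalised to no-enzyme and no-compound control wells.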
# Giardia FBPA inh-1 – blocks Giardia fructose-bisphosphate aldolase activity. A8B2U2. purified Giardia FBPA. Potency, µM (highest dose often 59.6 µM), actives largely listed as inhibitors. 290,000 tested, 0.71% active. AID 2451; further: nearly all actives have a fitted effect of over 55% in size
# Target sequence (A8B2U2 whole entry, looked up): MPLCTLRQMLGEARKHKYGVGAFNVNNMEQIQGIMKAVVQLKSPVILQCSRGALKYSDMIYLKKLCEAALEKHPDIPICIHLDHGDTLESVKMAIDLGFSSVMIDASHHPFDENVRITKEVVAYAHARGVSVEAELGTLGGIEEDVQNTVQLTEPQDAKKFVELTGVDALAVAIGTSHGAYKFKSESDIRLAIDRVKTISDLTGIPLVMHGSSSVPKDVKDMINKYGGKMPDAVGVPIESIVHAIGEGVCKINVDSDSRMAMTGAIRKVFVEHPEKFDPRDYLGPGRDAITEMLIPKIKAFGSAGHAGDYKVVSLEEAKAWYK
#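 40 nM FBPA preincubated 10 min at RT with compound (up to 57.5 uM final), then substrate plus GAPDH/TPI/NAD/arsenate coupling and diaphorase/resazurin added. Fluorescence read after 20 min at RT, 525/598 nm.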
# AmpC detergent – AmpC beta-lactamase inhibition with detergent present. P00811. AmpC hydrolysis of nitrocefin, absorbance 480 nm, 0.01% Triton. Potency, µM (top dose mostly 114 µM), hits mostly inhibitors. 370,000 tested, 0.041% active. AID 485294; further: nearly all actives have a fitted effect of over 25% in size
#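 20 mM phosphate pH 7.0 + 0.01% (detergent screen) or 0.0001% Triton X-100; 5.3 nM AmpC reagent; cpd preinc 15 min RT; nitrocefin (800 uM stock) to start; A480 q20 s × 4 min; Activity was normalised to no-enzyme and no-compound control wells.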
# LmPK inhibitor – LmPK (Leishmania mexicana) enzyme inhibition; Q27686; purified LmPK, Kinase-Glo ATP luminescence, 1 h; Potency, µM (doses to about 57.5 µM), actives largely listed as inhibitors; 290,000 tested, 0.37% active
#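 In 50 mM imidazole pH 7.2 with 7 mM MgCl2, LmPK (0.1 nM) turned over PEP (0.5 mM) and ADP (0.1 mM) for 1 h at room temperature. Luciferase read-out of ATP.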
# Giardia growth – blocks growth of Giardia lamblia trophozoites; Potency, µM (top dose mostly 57.5 µM), hits mostly inhibitors; shares compounds with Giardia FBPA inh-1; 1,500 tested, 5% active; Giardia lamblia trophozoite growth inhibition;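 further: trophozoites exposed to compound for 48 h at 37 °C; nearly all actives have a fitted effect of over 70% in size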
# Mammal cell tox – toxic to mammalian cells in Giardia aldolase counter-screen; shares compounds with Giardia FBPA inh-1; mammalian cell viability counter-screen, qHTS; Potency, µM (doses to about 57.5 µM), most hits filed as inhibitors; 1,500 tested, 4% active; AID 2786;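 further: Chinese hamster ovary cells used as mammalian cytotoxicity surrogate; viability measured as cellular ATP by luminescence; compound exposure lasted 48 h before reading; nearly all actives have a fitted effect of over 60% in size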
# Giardia FBPA inh-2 – confirmation of Giardia fructose-bisphosphate aldolase inhibitors; shares compounds with Giardia FBPA inh-1; purified Giardia aldolase enzyme activity, qHTS; Potency, µM (series often up to 57.5 µM), most hits filed as inhibitors; 1,500 tested, 5% active; further: nearly all actives have a fitted effect of over 45% in size
# Rabbit FBPA inh – rabbit FBP aldolase inhibition by Giardia aldolase hits; shares compounds with Giardia FBPA inh-1; Rabbit muscle FBPA enzyme inhibition, selectivity counter-screen; Potency, µM (titrated, usually from 57.5 µM), actives largely listed as inhibitors; 1,500 tested, 4% active; AID 2794; further: nearly all actives have a fitted effect of over 60% in size
# GAPDH counter – GAPDH inhibition flagged for Giardia aldolase hits; shares compounds with Giardia FBPA inh-1; GAPDH coupling enzyme counterscreen, biochemical, qHTS; Potency, µM (series often up to 57.5 µM), hits mostly inhibitors; 1,500 tested, 6% active; AID 2795; further: nearly all actives have a fitted effect of over 55% in size
# Numbers stand for hits; – = inactive; ? = inconclusive; · = no result given; [ ] = remark or other dose. Rows were chosen to be rich in hits. Some 1.3% of all compounds tested hit in one or more screens of this group. The call rests on the fitted dose curve; in most records, active means well fitted curve in the direction sought with a large enough effect; inconclusive means small, poorly fitted or top-dose-only effect, or another doubt; inactive means no such curve, though single readings can be large; an effect the other way counts as inactive or inconclusive.
SMILES,AMA1-RON2 inh,AmpC no deterg,Giardia FBPA inh-1,AmpC detergent,LmPK inhibitor,Giardia growth,Mammal cell tox,Giardia FBPA inh-2,Rabbit FBPA inh,GAPDH counter
COc1ccccc1NS(=O)(=O)c1cc(NC(=O)c2sccc2C)ccc1N1CCCC1,–,–,14.1µM,–,–,–[10.4 µM],–,?,?,?
O=C(NCCc1c[nH]c2ccccc12)c1ccc([N+](=O)[O-])o1,–,·,·,·,·,·,·,·,·,·
CCn1cc(C(=O)OCC(=O)Nc2cccc(C(C)=O)c2)c(=O)c2ccc(C)nc21,·,·,·,–,·,·,·,·,·,·
Cc1cnc(C(=O)O)c[n+]1[O-],·,·,–,·,·,·,·,·,·,·
COC(=O)c1cc(=O)c2c(C)nc(C(Cl)(Cl)Cl)nc2[nH]1,–,–,20µM,?,–,–,–,–,–,–
O=c1c2ccccc2n2c(=S)[nH]nc2n1-c1ccccc1,–,–,7.08µM,–,–,–,–,–,–,–
Cc1cccc(Cc2cnc(N3C(=N)SC(C)C3=O)s2)c1 (configuration not stated),–,–,12.6µM,–,–,12.6µM,–,–,–,–
Cc1[nH]n(-c2ccccc2)c(=O)c1/C=N/O,–,–,15.8µM,–,–,?,–,–,–,–
CC(=O)OCON[N+]([O-])=NC1CCCCC1,·,·,–,·,·,·,·,·,·,·
COc1ccc(CC(N)c2csc(Nc3nncc4ccccc34)n2)cc1 (configuration not stated),–,·,·,·,·,·,·,·,·,·
O=C(Nc1nnc(-c2cccs2)o1)c1ccc(S(=O)(=O)N2CCOCC2)cc1,–,–,14µM,–,–,–[10.4 µM],–,–,–,–
Cc1cccnc1Nc1nc(-c2ccc(O)c(O)c2)cs1,–,–,10µM,–,–,–,–,–,–,–
O=C(Nc1nnc(C2=COCCO2)o1)c1ccc(S(=O)(=O)N2CCCC2)cc1,–,–,3.5µM,–,–[11.5 µM],–,–,–,–,–
COc1ccc(N(CC(=O)Nc2ccc3c(c2)OCO3)S(=O)(=O)c2ccccc2)cc1,–,–,–,–,–,·,·,·,·,·
O=C(O)c1cccc(S(=O)(=O)Nc2ccc([N+](=O)[O-])cc2O)c1,–,–,–,–,–,·,·,·,·,·
Cc1ccc(NC(=O)N2CCCC2C(=O)Nc2ccc3c(c2)OCCO3)cc1 (configuration not stated),–,–,–,–,–,·,·,·,·,·
CNC(=S)N/N=C/c1ccc(-c2ccc(C(=O)O)cc2)o1,–,–,18µM,–,14µM,–[10.4 µM],–,–,–,–
CCNC(=S)N/N=C/c1ccc(C(=O)O)cc1,–,–,18µM,–,?,–[10.4 µM],–,–,–,–
O=C1CCC[C@@H]2[C@@H](Cc3ccccc3)[C@H](N3CCN(c4ccccc4)CC3)C[C@@H]3CCN1[C@@H]32,–,·,·,·,·,·,·,·,·,·
Clc1ccc(SCCOCCN2CCOCC2)cc1,?,–,18µM,–,–,–[10.4 µM],–,–,–,–
CCc1nnc(NC(=O)CN2CCN(Cc3cccc(OC)c3)CC2)s1,–,–,3.16µM,–,–,?,–,–,–,–
Cc1cccc(N=Nc2ccc(O)c3ncccc23)c1,?,–,·,–,–,·,·,–,–,–
CCNC(=S)N/N=C/c1ccc(OCc2ccc(C(=O)OC)cc2)cc1,–,–,–,–,–,·,·,·,·,·
Cc1nnc(NC(=O)CN2CCN(Cc3ccccc3Cl)CC2)s1,–,–,4.47µM,–,–,–[10.4 µM],–,–,–,–
COc1cccc(/C=N/N2CCN(c3ccccc3OC)CC2)c1,?,–,–,–,–,·,·,·,·,·
SMILES,AMA1-RON2 inh,AmpC no deterg,Giardia FBPA inh-1,AmpC detergent,LmPK inhibitor,Giardia growth,Mammal cell tox,Giardia FBPA inh-2,Rabbit FBPA inh,GAPDH counter
CCCn1nc(C(=O)Nc2ccc(S(=O)(=O)Nc3nccs3)cc2)c2ccccc2c1=O,–,–,–,–,–,·,·,·,·,·
CC[N+](CC)=N/N=C1\C=CC[N+]([O-])=C1,–,·,·,·,·,·,·,·,·,·
CNC(=O)c1c(C)[nH]c(=S)c(C#N)c1-c1ccco1,–,–,13µM,–,–,–[10.4 µM],–,–,–,–
CC1(C)CC(=O)c2c(O)cc(OCC(=O)N3CCN(c4ccccc4)CC3)cc2O1,–,–,–,?,–,·,·,·,·,·
CC(=O)N/N=C/c1c(C)[nH]n(-c2ccccc2)c1=O,–,–,15.8µM,–,–,–[10.4 µM],–,–,–,–
O=C(CSc1nnc(-c2c[nH]c3ccccc23)n1C1CC1)NC1CCS(=O)(=O)C1 (configuration not stated),–,·,·,·,·,·,·,·,·,·
Cc1ccc2c(c1)CC1(CN2C)C(=O)NC(=O)N(c2ccccc2C)C1=O (configuration not stated),–,–,–,–,–,·,·,·,·,·
CCOC(=O)C1CCN(c2cc(C)nc3c(-c4ccccc4OC)c(C)nn23)CC1,·,·,·,–,·,·,·,·,·,·
Nc1cccnc1Sc1cccc(Cl)c1,–,–,1µM,–,–,–,–,–,–,–
O=C(O)c1cc(N/N=C/c2ccc3c(c2)OCO3)ccc1Cl,–,–,–,–,–,·,·,·,·,·
Cc1cccc(NC(=O)C2CCN(c3nc4ccccc4[nH]3)CC2)c1C,·,·,·,–,·,·,·,·,·,·
O=C(CNCc1cccs1)Nc1ccc(N2CCCCCC2)cc1,35.5µM,–,17.7µM,–,–,?,–,–,–,–
CC1(C)C2CCC(C2)C1(C)NC(=O)CN1CCN(Cc2ccccc2)CC1 (configuration not stated),–,–,16µM,–,–,–[10.4 µM],–,–,–,–
CCOC(=O)CC(NS(=O)(=O)c1cc(-c2cc(C)no2)ccc1C)c1ccc(C)cc1 (configuration not stated),·,·,·,–,·,·,·,·,·,·
